Compound activity deposited in PubChem BioAssay by National Center for Advancing Translational Sciences (NCATS).
The full list was thinned out, with hits kept by preference.
HT1080 IDH1KD tx = qHTS for induction of synthetic lethality in tumor cells producing 2HG: qHTS for the HT-1080-IDH1KD cell line | HT-1080 IDH1 knockdown viability, ATP luminescence, 48 h | Potency, µM (top dose mostly 46.1 µM), for the others: at the highest dose activity, negative = toxicity, usual class: cytotoxic | 360,000 tested, 2% active | AID 686971, 2013;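 also: potency is read from the fitted curve at half-maximal effect; 0% = DMSO wells and -100% = cell-free medium wells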
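CellTiter-Glo luminescence after 48 h compound exposure at 37 degrees C of IDH1-knockdown HT-1080 cells in 5% FBS RPMI. %Activity scaled between DMSO wells and cell-free media wells, with curves fitted and assigned curve classes.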
IL-1B inflam inh = qHTS for Inhibitors of Inflammasome Signaling: IL-1-beta AlphaLISA Primary Screen. activity change, % at 57.5 µM. THP-1 LPS/ATP IL-1B secretion, AlphaLISA, 16 h; stronger effect = lower value. 360,000 tested, 4.7% active; in the data active = activity change below about -50%; inconclusive = mostly about -30% to -49%
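Secreted IL-1B measured by AlphaLISA bead assay after 16 h compound exposure of THP-1 cells; compounds (final up to 57.5 uM) added 1 h before LPS (250 ng/mL) and ATP (1.25 mM) stimulation; lower signal means less secretion.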
12-LOX inh = Primary qHTS assay for inhibitors of human arachidonate 12S-lipoxygenase (ALOX12): Round 2 | Potency, µM (doses to about 108 µM), for inactives: at the highest dose activity change, negative = inhibition, most hits filed as inhibitors | 580,000 tested, 1.1% active | Polyunsaturated fatty acid lipoxygenase ALOX12 (Homo sapiens), P18054 | purified 12hLO, xylenol orange hydroperoxide absorbance; also: potency is read from the fitted curve at half-maximal effect
Target sequence (P18054 whole entry, looked up): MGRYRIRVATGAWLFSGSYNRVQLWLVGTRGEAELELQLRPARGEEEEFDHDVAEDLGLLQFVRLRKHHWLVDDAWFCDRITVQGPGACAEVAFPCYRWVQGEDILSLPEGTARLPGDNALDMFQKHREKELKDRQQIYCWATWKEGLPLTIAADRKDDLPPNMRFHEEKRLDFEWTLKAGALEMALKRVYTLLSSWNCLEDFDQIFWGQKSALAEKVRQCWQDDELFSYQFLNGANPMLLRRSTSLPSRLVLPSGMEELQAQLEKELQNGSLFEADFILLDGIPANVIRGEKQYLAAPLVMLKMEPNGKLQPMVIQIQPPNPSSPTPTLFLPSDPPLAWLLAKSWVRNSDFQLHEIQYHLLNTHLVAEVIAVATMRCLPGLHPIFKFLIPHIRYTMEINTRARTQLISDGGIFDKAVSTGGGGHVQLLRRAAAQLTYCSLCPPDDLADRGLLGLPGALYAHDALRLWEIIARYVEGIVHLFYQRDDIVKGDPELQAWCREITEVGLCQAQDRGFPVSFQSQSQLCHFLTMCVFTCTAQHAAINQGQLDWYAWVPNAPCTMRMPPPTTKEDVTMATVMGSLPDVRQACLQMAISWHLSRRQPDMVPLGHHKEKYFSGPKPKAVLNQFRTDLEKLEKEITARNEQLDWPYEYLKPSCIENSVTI
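Purified human 12hLO (150 nM final) in 25 mM Hepes, 0.01% Triton X-100, pH 7.0 was preincubated 15 min at room temperature with compound. Then 40 uM arachidonic acid was added, 30 min. Hydroperoxide was read by Fe-XO absorbance ratio 573/405 nm.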
TDP1 cell noCPT = qHTS for Inhibitors of human tyrosyl-DNA phosphodiesterase 1 (TDP1): qHTS in cells in absence of CPT; DT40 Tdp1-/- hTDP1 cells, no CPT, ATP luminescence, 48 h; Potency, µM (highest dose often 46.2 µM), without a hit: top-dose activity change, negative = growth inhibition, usual class: inhibitors; 420,000 tested, 15% active; AID 686978, 2013; also: potency is read from the fitted curve at half-maximal effect; nearly all actives have a fitted effect of over 55% in size
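Camptothecin absent (DMSO only). Human TDP1-complemented DT40 knockout cells, 400 cells/well, 37 °C for minimum 48 hr; ATP measured via CellTiter-Glo, 30 min dark incubation, luminescence.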
TDP1 cell CPT = qHTS for Inhibitors of human tyrosyl-DNA phosphodiesterase 1 (TDP1): qHTS in cells in presence of CPT. 420,000 tested, 12% active. chicken DT40 Tdp1-/-;hTDP1 cells + 20 nM CPT, ATP luminescence, 48 h. Potency, µM (titrated, usually from 46.2 µM), inactives show top-dose activity change, negative = growth inhibition, most hits filed as inhibitors; also: potency is read from the fitted curve at half-maximal effect; nearly all actives have a fitted effect of over 55% in size
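Chicken DT40 Tdp1-/- cells complemented with human TDP1, 400 cells/well, exposed to compounds plus 20 nM camptothecin for at least 48 h at 37 C; viability read as ATP content by CellTiter-Glo luminescence.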
HT1080-NT tox = qHTS for induction of synthetic lethality in tumor cells producing 2HG: qHTS for the HT-1080-NT fibrosarcoma cell line; HT-1080-NT fibrosarcoma viability, CellTiter-Glo ATP luminescence, 48 h; Potency, µM (doses to about 46.1 µM), for the others: at the highest dose activity, negative = less viability, hits mostly cytotoxic; 360,000 tested, 1.6% active; AID 686970, 2013;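 also: NT is the 2HG producing partner of a matched IDH1 knockdown line; potency is read from the fitted curve at half-maximal effect; 0% = DMSO-treated cells and -100% = media-only wells without cells; nearly all actives have a fitted effect of over 55% in size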
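A 48-hour cytotoxicity screen used HT-1080-NT cells plated 2 hours before compound delivery. ATP-based CellTiter-Glo luminescence measured viability, normalized to DMSO and no-cell controls.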
* marks the source's active call; other numbers are inactive results; ? = inconclusive; · = no result shown; [ ] = another dose, or the depositor's remark. Unless noted, calls follow the shape of the dose curve; as a rule, active = well fitted curve in the direction sought with a large enough effect; inconclusive = small, poorly fitted or top-dose-only effect, or another doubt; inactive = no such curve, though single readings can be large; an effect the other way counts as inactive or inconclusive. Unless noted, % is scaled to controls: 0 for no effect and ±100 for the full control effect.

SMILES	HT1080 IDH1KD tx	IL-1B inflam inh	12-LOX inh	TDP1 cell noCPT	TDP1 cell CPT	HT1080-NT tox
Cc1ccc(C)c(NC(=O)CCc2c[nH]c3ccccc23)c1	·	·	-14.5%	·	·	·
Cn1c(=O)c2c(nc(SCC(=O)c3cccs3)n2Cc2ccc(F)cc2)n(C)c1=O	0.2%	9.2	1.9%	11.6µM*	20.6µM*	5.0%
C=CCN1C(c2ccc(OCC)cc2)=CS/C1=C(\C#N)c1nnc2n1CCCCC2	?	-4.1	-22.5%	29.1µM*	?	?
NNC(=S)NC1CCS(=O)(=O)C1 (stereo unspecified)	-5.4%	-12.5	16.8%	4.2%	1.0%	-7.6%
CN(CCO)S(=O)(=O)c1ccc2c(c1)C(=NO)c1cc(S(=O)(=O)N(C)CCO)ccc1-2	-23.2%	-25.4	-0.5%	11.6µM*	-21.6%	-12.9%
COc1cc(SC)ccc1C(=O)N1CCN(c2ccccc2)CC1	-7.2%	-80.4*	-2.2%	?	-9.0%	0.8%
CCC(Cn1nnc2ccccc2c1=O)NC(=O)Nc1ccc2c(c1)OCCO2 (stereo unspecified)	·	·	-11.8%	·	·	·
CC1(C(=O)NS(=O)(=O)c2ccccc2)CCN1C(=O)CC(c1ccccc1)c1ccccc1 (stereo unspecified)	8.8%	23.1	7.1%	?	?	3.1%
O=C(NCc1ccccc1Cl)c1ccc(CS(=O)(=O)c2ccccc2)o1	2.2%	-14.3	-8.5%	-22.8%	-15.8%	3.0%
COc1ccccc1N1CCN([C@@H]2[C@H](O)[C@H](CO)O[C@@H]2CN(Cc2ccc(F)cc2)Cc2ccc(F)cc2)CC1	·	·	28.2µM*	·	·	·
Clc1ccc(CN2CCC(CNc3ncnc4onc(-c5ccc(Cl)cc5)c34)CC2)cc1	·	·	?	23.1µM*	?	·
COC(=O)C1=C(N)Oc2cc(C)n(Cc3ccc4c(c3)OCO4)c(=O)c2C1c1ccccc1F (stereo unspecified)	·	·	-22.0%	·	·	·
O=C(Nc1ccc(F)cc1)C(c1ccncc1)N1CCN(c2cccc(C(F)(F)F)n2)CC1 (stereo unspecified)	?	-11.5	-4.8%	20.6µM*	?	?
O=C1CN(C(=O)c2cccc(Br)c2)c2ccccc2N1	?	21.1	-10.9%	11.6µM*	14.6µM*	14.6µM*
Cc1ccc2c(=O)[nH]c(Cc3ccccc3C(=O)O)nc2c1	-2.3%	-7.0	3.3%	18.4µM*	?	0.0%
COC(=O)c1ccc(C(=O)OC)c(NC(=O)CSCC(=O)O)c1	13.0%	15.8	?	-7.3%	-6.2%	4.0%
O=C(Cc1ccc(F)cc1)N1CCN(c2cc(-c3ccc(Cl)cc3)[nH]n2)CC1	·	·	-8.2%	·	·	·
Cn1nc(C(=O)OCC(=O)Nc2cccc3ccccc23)c2ccccc2c1=O	·	·	-9.5%	·	·	·
Cc1noc(C)c1CN1CCc2nc(C(=O)Nc3cccc(C(F)(F)F)c3)oc2CC1	·	·	68.2%[176 µM]	·	·	·
COc1ccc(-c2noc(CCC(=O)N3CCN(c4ccccc4OC)CC3)n2)cc1	8.0%	0.0	0.2%	20.6µM*	?	3.7%
O=C(COC(=O)c1ccc(NC(=O)c2cccs2)cc1)c1ccccc1	·	·	-22.1%	·	·	·
COc1ccc(-c2nc3cc(C)c(Br)c(C)n3c2Cc2ccccc2)cc1OC	-16.0%	21.0	?	?	?	-29.1%
COc1ccccc1CNc1nc(NCCN2CCNC2=O)c2sccc2n1	-7.0%	40.8	2.9%	?	18.4µM*	-5.7%
O=[N+]([O-])c1ccc2c(c1)C(=NO)c1cc(F)ccc1-2	3.8%	?	-5.6%	11.6µM*	16.4µM*	7.4%
COC(=O)c1cccc(NC(=S)N[C@H]2CO[C@H]3[C@@H]2OC[C@@H]3n2nnnc2Oc2ccc3c(c2)OCO3)c1	·	·	23.1%	·	·	·
SMILES	HT1080 IDH1KD tx	IL-1B inflam inh	12-LOX inh	TDP1 cell noCPT	TDP1 cell CPT	HT1080-NT tox
O=C(C1=C[C@@H](c2csc3ccccc23)C[C@@H](OCc2ccc(CO)cc2)O1)N1CCN(Cc2ccccc2)CC1	-9.4%	-59.6*	·	?	?	-25.8%
CSCC[C@H](NC(=O)c1ccc(Cl)c([N+](=O)[O-])c1)c1nc2ccccc2[nH]1	?	-102.4*	?	?	?	?
Cc1cccc(-n2c3nc(=O)n(C)c(=O)c-3cc3ccc(Cl)cc32)c1C	·	·	-13.9%	?	-4.5%	·
O=C(Nc1ccc(S(=O)(=O)N2CCOCC2)cc1)c1cccc([N+](=O)[O-])c1	-8.6%	-3.7	-23.0%	-14.3%	?	-11.3%
CCN(c1ccccc1)S(=O)(=O)c1ccc2c(c1)N(C(C)=O)CCS2	5.8%	90.0	-10.0%	3.7%	-11.2%	-1.3%
Cn1c(=O)c([N+](=O)[O-])c(N2CCN(Cc3ccc4c(c3)OCO4)CC2)c2ccccc21	-15.8%	-22.2	0.0%	8.2µM*	13µM*	-17.8%
O=C(Cc1ccccc1)Nc1ccc([C@@H](O)[C@H]2COCC(=O)N2Cc2ccc(C(F)(F)F)cc2)cc1	·	·	11.5%	·	·	·
